# Paper PMC10163288
# The list is a sample of the results. How many sequences the whole screen found active is unknown. Values without a mark were called inactive.
# B1: il2ra_site2_2erj_sap_27_mot_HHH_b1_06697_000000025_0001_41_54_H_._HHH_b2_06097_0001_0000200013_0000001_0_0001 (protein)
# chain: SSSSDKLRELYKLAVELMRLVAEGDEERFEEVAEEVRKLVEELDSRTAREILEALERKIKSSSSS
# B2: il2ra_site2_3nfp_sap_22_mot_ems_3hM_1278_af2_000000151_0001_43_60_H_._HHH_b2_04893_0001_0000100005_0000001_0_0001 (protein)
# chain: SSSSSEELEELIEQARELLEEGDKYEAAQVVLRASRLALELNDPEAARRILELFEEIQRTSSSSS
# B3: il2ra_site2_3nfp_sap_18_mot_7f6a3539c8daa08639e4cdbcc6f77908_0001_af2_000000032_0001_16_31_H_._HHH_b1_04314_af2_0001_0000300027_0000001_0_0001 (protein)
# chain: SSSSDKSEEYLRIALELLEEAIKAGDEEAARSHLEVAKAAAESHNDEEVEERLEELEELLSSSSS
# B4: il2ra_site2_2erj_sap_12_mot_HHH_b1_05666_000000037_0001_42_55_H_._HHH_b2_06677_0001_0000400020_0000001_0_0001 (protein)
# chain: SSSSDERLHELYKLANELLRLEFEGDEERIEELLQRVRELAEELKSDAARELVERVEKKLSSSSS
# B5: il2ra_site1_1z92_normal_mot_HHH_b2_05027_000000150_0001_42_56_H_._HHH_b2_03014_0001_0000400026_0000001_0 (protein)
# chain: SSSSSSSEEWLEELVELVIKRSDDPEEQEELRRLLEELREEGDPELWLELAQLLIEIASSSSSSS
# B6: il2ra_site1_3nfp_sap_17_mot_HHH_b1_06312_000000077_0001_1_18_H_._HHH_b1_02603_af2_0001_0000500014_0000001_0_0001_af2pred_0001_af2pred_1 (protein)
# chain: SSSSDVEEFLEEIKEELREALEKGDARLAARIFKEASKKLREKGNPELAEELYEFLRKLISSSSS
# B7: il2ra_site2_2erj_sap_25_mot_HHH_b1_02841_000000060_0001_43_57_H_._HHH_b1_02445_af2_0001_0000300014_0000001_0_0001 (protein)
# chain: SSSSDTEERVEEVLEEARKAYEEGDLHEVYRLAVEAMRIASENNDQEALELVLRFIEELSSSSSS
# B8: il2ra_site1_2b5i_sap_8_mot_HHH_b1_04517_000000040_0001_39_52_H_._HHH_b2_05314_0001_0000400027_0000001_0_0001_af2pred_dldesign_0_af2pred (protein)
# chain: SSSDPKALAETAAAIVEELEEKYNLNLEQSAVLERLAVELVWKGVSPEEIRRRLEALAKELSSSS
# B9: il2ra_site1_1z92_normal_mot_01209686ea234b34325f918445e6eade_0001_af2_000000154_0001_18_33_H_._HHH_b1_01021_0001_0000100004_0000001_0_af2pred_0001_1_af2pred_swa … (protein)
# chain: SSSSSDELEEFIEELVKELGLDEEAKETLERLLEKLQEQGVSERAIRRALERMARRMRGSSSSSS
# B10: il2ra_site2_3nfp_sap_11_mot_HHH_b1_00882_af2_000000293_0001_1_18_H_._HHH_b1_01194_af2_0001_0000300012_0000001_0_0001 (protein)
# chain: SSSSSSSLYELLQEAVEAAKNGNPEEAKEILEQALEEAREAGDEEAEHFIEWFIKAVRSSSSSSS
# B11: il2ra_site2_2erj_normal_mot_HHH_b1_04373_af2_000000118_0001_18_33_H_._HHH_b2_00961_af2_0001_0000900028_0000001_1 (protein)
# chain: SSSSSDEEEVERRVRELLEEAEKVDLEEAYKLAVEALHLAAENRDPELLRLILEWVEKHSSSSSS
# B12: il2ra_site2_3nfp_sap_15_mot_HHH_b1_02990_000000128_0001_41_58_H_._HHH_b1_03794_0001_0000400021_0000001_0_0001 (protein)
# chain: SEAEEIIKLIAELLGTPPERVRERVEDAAEIVNRPPEEAAAYLLAQVALELGDPELEKEAKRLSR
# B13: il2ra_site2_2erj_sap_28_mot_HHH_b1_08185_000000106_0001_41_55_H_._HHH_b2_03845_af2_0001_0001200037_0000001_0_0001 (protein)
# chain: SSSSDEEEERLEELVERAERLLKEGNPEEAWEVLREAATLAWELGDEEIWSRLSKLTAEVASSSS
# B14: il2ra_site1_1z92_normal_mot_54e474eed2d0515e81978198f0f96ec2_0001_000000202_0001_15_30_H_._8eb524b276bbb897fd8f0cca34c37a2d_0001_af2_0001_0000300018_0000001_0_a … (protein)
# chain: DVEEEIEEALKELGVPPEEIKVVKRDFRLAREAGIPPEQVLRALINAARASGDEELTEALELVLK
# B15: il2ra_site1_3nfp_normal_mot_e80b558ee5422d85aa46efdc370d0602_0001_af2_000000114_0001_54_65_H_._HEEHE_2247_0002_0000400019_0000001_0_af2pred_0001_af2pred (protein)
# chain: DRQEILQEDAELISKVAGVTSVHVEVENGHVTVTVEADNRRARALLRILREAAKIAGLEVEITIE
# B16: il2ra_site2_2erj_normal_mot_HHH_b1_02757_000000121_0001_41_57_H_._HHH_b1_02256_0001_0000700046_0000001_0_af2pred_0001_af2pred (protein)
# chain: SSSSSSSVEEEVKELLEQAKHIPDIREALKVLEEADRLALENDNEELLELITRVLRELSSSSSSS
# B17: il2ra_site2_2erj_normal_mot_HHH_b2_04744_000000294_0001_42_58_H_._HHH_b1_07967_af2_0001_0000500022_0000001_0 (protein)
# chain: SSSSDEEERLEELLKELEELSRKRDFHRFAEVFSEILELVEENNDEEAALIAFRIMREHFGSSSS
# B18: il2ra_site1_2b5i_normal_mot_f5ff40796168375b462bec8614a1db4a_0001_1_000000138_0001_53_65_H_._HHH_b2_01775_0001_0000500027_0000001_0_af2pred_dldesign_0_af2pred (protein)
# chain: SSSSSSEKRELIQALIDEAKKEEDKRLAKRLLLLALRLARKHNDEELIAEIEALLKELESSSSSS
# B19: il2ra_site2_2erj_sap_16_mot_HHH_b2_07792_af2_000000252_0001_18_34_H_._HHH_b1_07975_af2_0001_0000200006_0000001_0_0001 (protein)
# chain: SSSSSDTEEEVEELLEQAKRITDLREVYRLAVEALHLAARVQDPELQRLVAEVVEELSRSSSSSS
# B20: il2ra_site2_2erj_sap_19_mot_HHH_b2_01275_af2_000000073_0001_23_39_H_._HHH_b1_01063_af2_0001_0000200019_0000001_0_0001 (protein)
# chain: SSSSDKLRELYELAVEVLRAVARGDEEEAERLLEEAKELAEELDSPNAREALENNKRLLKSSSSS
# B21: il2ra_site2_2erj_sap_14_mot_HHH_b2_01204_af2_000000056_0001_19_34_H_._HHH_b2_03878_0001_0000200011_0000001_0_0001 (protein)
# chain: SSSSDWLHELYELASEITRLLAEGDPEEARRLLEELEELAEENDSPNAEEIVERLEKKIESSSSS
# B22: il2ra_site1_2b5i_sap_14_mot_HHH_b2_01684_af2_000000128_0001_1_17_H_._HHH_b1_05605_0001_0000200010_0000001_0_0001_af2pred_dldesign_0_af2pred (protein)
# chain: SSSSSSSSDRRALLEEANKAFQAGDVEALEALLERAEAAGWEKVARTIRKAIEALLESSSSSSSS
# B23: il2ra_site1_2b5i_sap_9_mot_HHH_b2_02740_000000236_0001_1_21_H_._HHH_b1_02398_0001_0000300016_0000001_0_0001 (protein)
# chain: SSSSDDELFHEIDELFREASRLFLNGNPEEAEKVLEKAIRLAEEGGDESTAEDLRRFLELLSSSS
# B24: il2ra_site2_3nfp_sap_25_mot_HHH_b2_06150_000000217_0001_39_53_H_._HHH_b2_05014_af2_0001_0000300011_0000001_0_0001 (protein)
# chain: DEVSEVIWRLREEGDPELAFLLFAVRADVLYKHDPELEEELEKLIELAERDPEKAKELAEELLRR
# Biological target: il2ra, P01589
# Sequence (P01589 whole entry): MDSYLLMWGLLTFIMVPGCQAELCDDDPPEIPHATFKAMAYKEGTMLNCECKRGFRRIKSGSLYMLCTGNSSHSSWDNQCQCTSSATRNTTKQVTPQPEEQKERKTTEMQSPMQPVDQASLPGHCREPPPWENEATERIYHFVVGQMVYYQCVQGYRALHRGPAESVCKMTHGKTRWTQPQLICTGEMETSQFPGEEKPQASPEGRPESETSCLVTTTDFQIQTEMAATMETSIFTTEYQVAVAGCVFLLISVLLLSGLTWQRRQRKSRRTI
# Assay: yeast display titration
row,Binder,apparent Kd
1,B1,no binding seen
2,B2,no binding seen
3,B3,no binding seen
4,B4,no binding seen
5,B5,no binding seen
6,B6,no binding seen
7,B7,no binding seen
8,B8,no binding seen
9,B9,no binding seen
10,B10,no binding seen
11,B11,no binding seen
12,B12,no binding seen
13,B13,no binding seen
14,B14,no binding seen
15,B15,no binding seen
16,B16,no binding seen
17,B17,no binding seen
18,B18,no binding seen
19,B19,no binding seen
20,B20,no binding seen
21,B21,no binding seen
22,B22,no binding seen
23,B23,no binding seen
24,B24,no binding seen
